Data published in PubChem BioAssay (NCI).
About 83,000 compounds went through this panel and 20% of them were active in at least one assay; those are over-represented in the sample as a whole.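 A percent growth of 40 corresponds to 60% growth inhibition; 0 means no net growth; -100 means all cells died. Active threshold: below 10.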 The source made the active and inactive calls.

Legend:
Assay in all cases: NCI-60 one-dose screen, 48 h (100 = growth as untreated, 0 = no growth, -100 = all killed)
Conditions in all cases: 10 µM
DU-145 prostate = test system: DU-145 prostate
K-562 leukemia = test system: K-562 leukemia
MALME-3M melanoma = test system: MALME-3M melanoma
MDA-MB-231 breast = test system: MDA-MB-231 breast
RXF 393 renal = test system: RXF 393 renal
SF-268 CNS = test system: SF-268 CNS
SF-295 CNS = test system: SF-295 CNS
SF-539 CNS = test system: SF-539 CNS
UACC-257 melanoma = test system: UACC-257 melanoma
M14 melanoma = test system: M14 melanoma
HCT-15 colon = test system: HCT-15 colon
HT29 colon = test system: HT29 colon
SNB-75 CNS = test system: SNB-75 CNS
SNB-19 CNS = test system: SNB-19 CNS
U251 CNS = test system: U251 CNS
PC-3 prostate = test system: PC-3 prostate
SK-MEL-5 melanoma = test system: SK-MEL-5 melanoma
UACC-62 melanoma = test system: UACC-62 melanoma
LOX IMVI melanoma = test system: LOX IMVI melanoma
SK-MEL-28 melanoma = test system: SK-MEL-28 melanoma

Measured: growth

COc1ccc(-c2csc(NC(=O)c3ccc(Cc4n[nH]c(=O)c5cccnc45)cc3)n2)cc1
inactive: DU-145 prostate 108% | K-562 leukemia 82.9% | MALME-3M melanoma 86.8% | MDA-MB-231 breast 79.7% | RXF 393 renal 72.4% | SF-268 CNS 97.1% | SF-295 CNS 86.6% | SF-539 CNS 87.1% | UACC-257 melanoma 94.5% | M14 melanoma 103% | HCT-15 colon 85.8% | HT29 colon 104% | SNB-75 CNS 82.6% | SNB-19 CNS 89.8% | U251 CNS 99.1% | PC-3 prostate 77.9% | SK-MEL-5 melanoma 85.7% | UACC-62 melanoma 74.5% | LOX IMVI melanoma 90.3% | SK-MEL-28 melanoma 95.2%

COc1ccc(-c2cc(-c3ccc(Cl)cc3)nc(SCCCCCCC(=O)NO)n2)cc1OC
active: SK-MEL-5 melanoma 1.04% | LOX IMVI melanoma 0.604%
inactive: DU-145 prostate 82.4% | K-562 leukemia 36.1% | MALME-3M melanoma 42.5% | MDA-MB-231 breast 70.8% | RXF 393 renal 57.5% | SF-268 CNS 91.9% | SF-295 CNS 77.1% | SF-539 CNS 58.4% | UACC-257 melanoma 72.1% | M14 melanoma 44.4% | HCT-15 colon 30.5% | HT29 colon 46.7% | SNB-75 CNS 34% | SNB-19 CNS 60.6% | U251 CNS 59.8% | PC-3 prostate 58.6% | UACC-62 melanoma 28.1% | SK-MEL-28 melanoma 72.9%

N#CCc1csc(Cc2ccccc2)n1
inactive: DU-145 prostate 108% | K-562 leukemia 103% | MALME-3M melanoma 101% | MDA-MB-231 breast 114% | RXF 393 renal 119% | SF-268 CNS 100% | SF-295 CNS 106% | SF-539 CNS 104% | UACC-257 melanoma 94.5% | M14 melanoma 101% | HCT-15 colon 109% | HT29 colon 98% | SNB-75 CNS 101% | SNB-19 CNS 101% | U251 CNS 103% | PC-3 prostate 109% | SK-MEL-5 melanoma 102% | UACC-62 melanoma 103% | LOX IMVI melanoma 95.9% | SK-MEL-28 melanoma 108%

COc1cc2cc(Oc3ccc(NC(=O)c4ccccc4)cc3)c(C)nc2cc1OC
inactive: DU-145 prostate 100% | K-562 leukemia 88.1% | MALME-3M melanoma 93.6% | MDA-MB-231 breast 66% | RXF 393 renal 53.3% | SF-268 CNS 65.5% | SF-295 CNS 72.2% | SF-539 CNS 97.6% | UACC-257 melanoma 95.2% | M14 melanoma 121% | HCT-15 colon 94.3% | HT29 colon 104% | SNB-75 CNS 54.1% | SNB-19 CNS 98.6% | U251 CNS 59.3% | PC-3 prostate 75.4% | SK-MEL-5 melanoma 80.2% | UACC-62 melanoma 95.9% | LOX IMVI melanoma 86.5% | SK-MEL-28 melanoma 92.9%

Cc1cc(CCNC=O)c(C)c2c1sc1ccccc12
inactive: DU-145 prostate 112% | K-562 leukemia 97.2% | MALME-3M melanoma 105% | MDA-MB-231 breast 79.9% | RXF 393 renal 80% | SF-268 CNS 92.5% | SF-295 CNS 94.8% | SF-539 CNS 87.2% | UACC-257 melanoma 90.1% | M14 melanoma 118% | HCT-15 colon 90.2% | HT29 colon 97.1% | SNB-75 CNS 81.9% | SNB-19 CNS 85.1% | U251 CNS 92% | PC-3 prostate 84.7% | SK-MEL-5 melanoma 78.8% | UACC-62 melanoma 79.1% | LOX IMVI melanoma 98.4% | SK-MEL-28 melanoma 89.9%

COc1cc(/C=C2\CCCC3C2=Nc2ccccc2NC3c2cc(OC)c(OC)c(OC)c2)cc(OC)c1OC (stereo not given)
active: DU-145 prostate 4.98% | K-562 leukemia 5.35% | MALME-3M melanoma -34.9% | RXF 393 renal -49.6% | SF-295 CNS -10.8% | M14 melanoma -0.908% | HCT-15 colon 6.11% | HT29 colon -3.94% | U251 CNS -11.4% | SK-MEL-5 melanoma -52% | UACC-62 melanoma -32.6% | LOX IMVI melanoma -62%
inactive: MDA-MB-231 breast 24.1% | SF-268 CNS 26% | SF-539 CNS 35.2% | UACC-257 melanoma 16.3% | SNB-75 CNS 54.5% | SNB-19 CNS 64.4% | PC-3 prostate 38.2% | SK-MEL-28 melanoma 29.4%

COc1cc2cc(Oc3ccc(NC(=O)c4cccc(C(F)(F)F)c4)cc3)c(C)nc2cc1OC
active: SF-295 CNS 8.94% | PC-3 prostate 9.54% | SK-MEL-5 melanoma 2.78%
inactive: DU-145 prostate 52.9% | K-562 leukemia 23.8% | MALME-3M melanoma 47.5% | MDA-MB-231 breast 33.3% | RXF 393 renal 54% | SF-268 CNS 62.9% | SF-539 CNS 60% | UACC-257 melanoma 44.9% | M14 melanoma 16.1% | HCT-15 colon 38.3% | HT29 colon 31.3% | SNB-75 CNS 68.4% | SNB-19 CNS 58.8% | U251 CNS 19.5% | UACC-62 melanoma 29.3% | LOX IMVI melanoma 45.8% | SK-MEL-28 melanoma 71.4%

CCN1C(=O)CC(SC2CC(=O)N(CC)C2=O)C1=O (stereo not given)
inactive: DU-145 prostate 101% | K-562 leukemia 82.7% | MALME-3M melanoma 97.6% | MDA-MB-231 breast 105% | RXF 393 renal 111% | SF-268 CNS 96.1% | SF-295 CNS 106% | SF-539 CNS 100% | UACC-257 melanoma 100% | M14 melanoma 97.6% | HCT-15 colon 105% | HT29 colon 79.7% | SNB-75 CNS 97.4% | SNB-19 CNS 95.7% | U251 CNS 102% | PC-3 prostate 101% | SK-MEL-5 melanoma 104% | UACC-62 melanoma 102% | LOX IMVI melanoma 95.2% | SK-MEL-28 melanoma 112%

O=C(CCc1nnc2sc(-c3cc(O)c(O)c(O)c3)nn12)c1nc2ccccc2[nH]1
active: K-562 leukemia 8.3%
inactive: DU-145 prostate 112% | MALME-3M melanoma 103% | MDA-MB-231 breast 102% | RXF 393 renal 115% | SF-268 CNS 113% | SF-295 CNS 82.8% | SF-539 CNS 80% | UACC-257 melanoma 110% | M14 melanoma 105% | HCT-15 colon 88.8% | HT29 colon 93.5% | SNB-75 CNS 93.6% | SNB-19 CNS 113% | U251 CNS 94.4% | PC-3 prostate 86.3% | SK-MEL-5 melanoma 84.1% | UACC-62 melanoma 104% | LOX IMVI melanoma 98.3% | SK-MEL-28 melanoma 110%

CN(C)CCOc1cccc(NC2=C(Cl)C(=O)C(Nc3cccc(OCCN(C)C)c3)=C(Cl)C2=O)c1
inactive: SF-295 CNS 66.5% | SNB-75 CNS 84%
active: DU-145 prostate -100% | K-562 leukemia -30.7% | MALME-3M melanoma -74.8% | MDA-MB-231 breast -75.2% | RXF 393 renal -76.5% | SF-268 CNS -50% | SF-539 CNS -86.4% | UACC-257 melanoma -97.3% | M14 melanoma -74% | HCT-15 colon -78.6% | HT29 colon -80% | SNB-19 CNS 6.1% | U251 CNS -93.2% | PC-3 prostate 5.48% | SK-MEL-5 melanoma -95.2% | UACC-62 melanoma -82.2% | LOX IMVI melanoma -81.5% | SK-MEL-28 melanoma -63.9%

O=[N+]([O-])c1ccc(/C(=C/c2ccccc2)[n+]2ccccc2)cc1
inactive: DU-145 prostate 127% | K-562 leukemia 91.9% | MALME-3M melanoma 125% | MDA-MB-231 breast 111% | RXF 393 renal 105% | SF-268 CNS 128% | SF-295 CNS 102% | SF-539 CNS 107% | UACC-257 melanoma 101% | M14 melanoma 114% | HCT-15 colon 104% | HT29 colon 106% | SNB-75 CNS 98.7% | SNB-19 CNS 103% | U251 CNS 94.3% | PC-3 prostate 99% | SK-MEL-5 melanoma 103% | UACC-62 melanoma 100% | LOX IMVI melanoma 105% | SK-MEL-28 melanoma 105%

COc1cc2cc(Oc3ccc(NC(=O)Nc4ccc(Cl)c(C(F)(F)F)c4)cc3)c(C)nc2cc1OC
active: K-562 leukemia -9.54% | MALME-3M melanoma -23% | MDA-MB-231 breast -50.6% | RXF 393 renal -33.4% | SF-268 CNS -10.2% | SF-295 CNS -70.9% | SF-539 CNS -36.2% | UACC-257 melanoma -12.5% | M14 melanoma -73.6% | HCT-15 colon 1.27% | HT29 colon -24.9% | U251 CNS -80.4% | PC-3 prostate -0.614% | SK-MEL-5 melanoma -73.4% | UACC-62 melanoma -51.5% | LOX IMVI melanoma -81.3% | SK-MEL-28 melanoma -35.9%
inactive: DU-145 prostate 12.7% | SNB-75 CNS 12.5% | SNB-19 CNS 23.7%

CC(=O)OC/C=C(/C)C[P+](c1ccccc1)(c1ccccc1)c1ccccc1
inactive: DU-145 prostate 58.3% | K-562 leukemia 28.4% | MALME-3M melanoma 61.7% | MDA-MB-231 breast 75.2% | RXF 393 renal 98% | SF-268 CNS 76.7% | SF-295 CNS 41.6% | SF-539 CNS 64.2% | UACC-257 melanoma 69.7% | M14 melanoma 46.6% | HCT-15 colon 73.3% | HT29 colon 59.8% | SNB-75 CNS 76.8% | SNB-19 CNS 47% | U251 CNS 35.8% | PC-3 prostate 41.3% | SK-MEL-5 melanoma 43.1% | UACC-62 melanoma 47.6% | LOX IMVI melanoma 55.2% | SK-MEL-28 melanoma 69%

COc1cc(OC)c2c(=O)c(O)c(-c3ccccc3)oc2c1
inactive: DU-145 prostate 70.7% | K-562 leukemia 70.6% | MALME-3M melanoma 101% | MDA-MB-231 breast 67.9% | RXF 393 renal 67.6% | SF-268 CNS 66.4% | SF-295 CNS 98.3% | SF-539 CNS 79.7% | UACC-257 melanoma 84.2% | M14 melanoma 73.2% | HCT-15 colon 51.7% | HT29 colon 99.6% | SNB-75 CNS 76% | SNB-19 CNS 62.4% | U251 CNS 47.1% | PC-3 prostate 67.1% | SK-MEL-5 melanoma 72.4% | UACC-62 melanoma 72.1% | LOX IMVI melanoma 59.1% | SK-MEL-28 melanoma 95.8%
